Results on five compounds are retold here after PubChem BioAssay AID1012 (Sanford-Burnham Center for Chemical Genomics, 2008).

The campaign covered roughly 200,000 compounds. About 520 (0.26%) were called active.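 The calls were made as follows: active = tissue-nonspecific alkaline phosphatase inhibition above about 50% at 20 µM in the single-dose screen (limit read from the data); inactive = the rest.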 The full list was thinned out, with actives kept by preference.

Chain of Alkaline phosphatase, tissue-nonspecific isozyme (Homo sapiens) (P05186 whole entry, looked up): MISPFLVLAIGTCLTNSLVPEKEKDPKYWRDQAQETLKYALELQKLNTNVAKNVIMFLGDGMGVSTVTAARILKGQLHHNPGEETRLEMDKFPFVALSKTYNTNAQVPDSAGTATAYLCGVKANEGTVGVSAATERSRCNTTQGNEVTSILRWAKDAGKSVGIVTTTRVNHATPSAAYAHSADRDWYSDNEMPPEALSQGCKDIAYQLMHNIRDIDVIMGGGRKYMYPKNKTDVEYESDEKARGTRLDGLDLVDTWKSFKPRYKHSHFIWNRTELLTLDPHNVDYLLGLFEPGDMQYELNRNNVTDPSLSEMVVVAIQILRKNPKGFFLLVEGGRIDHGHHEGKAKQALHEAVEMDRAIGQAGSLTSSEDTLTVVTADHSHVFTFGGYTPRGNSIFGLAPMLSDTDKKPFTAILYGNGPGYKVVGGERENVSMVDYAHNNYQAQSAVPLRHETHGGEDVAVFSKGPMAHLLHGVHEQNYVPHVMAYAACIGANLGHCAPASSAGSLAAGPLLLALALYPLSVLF

This assay has as its target Alkaline phosphatase, tissue-nonspecific isozyme (Homo sapiens) (UniProt P05186). Briefly: blockers of alkaline phosphatase TNAP activity – biochemical, luminescent, no phosphate acceptor, uHTS, primary screen (AID 1012).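 Also: 0% = DMSO negative control and 100% = EDTA positive control.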 The settings on record: purified TNAP, CDP-star luminescence, 30 min; at 20 µM; stronger effect = higher value.
Consider `CCC(=NCc1ccco1)c1c(O)n(Cc2ccccc2)c(=O)[nH]c1=O`, for which the inhibition was -5.5% (inactive). `O=C(NCC(c1cccnc1)N1CCN(c2ccccc2)CC1)Oc1ccccc1` (stereo not given): the inhibition was -8.6% (inactive). The figure for `O=C(N/N=C/c1c(O)n(Cc2ccccc2)c(=O)[nH]c1=O)c1ccccc1` is 94.3% (active); for `O=C(OCCN1CCOCC1)C1(c2ccccc2)CCCC1` it is -3% (inactive). The figure for `CN(C)CCCN=Cc1c(O)n(Cc2ccco2)c(=O)[nH]c1=O` is -20.3% (inactive).

The inhibition is the drop in the measured response relative to a control, in per cent.
